FMDV inh: foot and mouth disease virus antiviral activity; 410,000 compounds, 1.2% hits; FMDV antiviral cell-based qHTS; Potency, µM (series often up to 57.9 µM), most hits filed as inhibitors; calls by dose curve; tested in HEK293T cells; also: read-out not given here; nearly all actives have a fitted effect of over 45% in size
HCMV inh: inhibitors of human cytomegalovirus; 410,000 compounds, 4.5% hits; HFF cells, HCMV-luciferase reporter, 72 h; stronger effect = lower value; activity change, negative = inhibition, % at 57.5 µM; in the data active = activity change below about -60%; inconclusive = no clear call, values can overlap the other calls; inactive = above about -39%
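Two compound doses tested in HFFs infected with HCMV-luciferase, MOI 1 PFU/cell, 72 h at 37C. Lysate luminescence read with OneGlo; data normalized against buffer-only and 10uM Salinomycin inhibitor controls.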
HCV inhibitor: blocks hepatitis C virus; 340,000 compounds, 3.4% hits; Huh7.5.1 HCVcc-Cre infection, luciferase reporter, 44 h; Potency, µM (top dose mostly 41.8 µM), usual class: inhibitors; active = well fitted inhibition curve with a large enough effect; inconclusive = small, poorly fitted or top-dose-only effect, or another doubt; inactive = no such curve, though single readings can be large or run the other way
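Cells seeded at 1,000/well and cultured 4 h, then compounds added followed by HCVcc-Cre virus (~0.5 moi). After 44 h further culture, luciferase substrate was added, plates held 15 min at room temperature, and luminescence read for 15 sec.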
SARS PLP yeast: SARS-CoV PLP inhibition in yeast. S. cerevisiae expressing SARS-CoV PLpro, growth rescue. Potency, µM (doses to about 32.9 µM), usual class: activators. 330,000 compounds, 0.19% hits; calls by dose curve; also: nearly all actives have a fitted effect of over 55% in size
LASV entry inh: Lassa virus entry inhibition | 300,000 compounds, 1.2% hits | Potency, µM (top dose mostly 37.9 µM), actives largely listed as inhibitors | Lassa virus pseudotype entry inhibition, cell reporter; calls by dose curve; tested in HEK293 cells; also: nearly all actives have a fitted effect of over 50% in size
Marburg entry inh: Marburg virus entry inhibition; Marburg virus pseudotyped entry inhibition, cell reporter; Potency, µM (top dose mostly 37.8 µM), hits mostly inhibitors; 300,000 compounds, 1.8% hits; AID 540276; calls by dose curve; tested in HEK293 cells
Large screens that a line does not name were inactive. Shown are actives, neighbours in structure and some others; about 8% of the full set was active somewhere.

CCCCn1c(N)c(N(CC)C(=O)c2cccc(OC)c2)c(=O)[nH]c1=O	HCMV inh -71.7
COc1ccc(OC)c(NC(=O)C2CCN(c3cc(-c4ccccc4)nc4ncnn34)CC2)c1	HCMV inh inconclusive, HCV inhibitor 14.1µM, Marburg entry inh inconclusive
C/C(=N\NC(=O)c1cc(C)nc2ccccc12)c1ccncc1	Marburg entry inh inconclusive
COc1cccc(NC(=S)NN2CCN(C)CC2)c1	none
CC1CCC/C(=C\Nc2ccc(O)cc2)C1=O (stereo not given)	none
COc1ccc(NC(=O)C2CC(=O)N(CCc3ccc(Cl)cc3)C2)cc1 (stereo not given)	HCMV inh -86, LASV entry inh inconclusive
O=C(c1ccccc1C(=O)N1CCN(c2ccc(F)cc2)CC1)N1CCN(c2ccc(F)cc2)CC1	FMDV inh 22µM, SARS PLP yeast inconclusive, LASV entry inh inconclusive, Marburg entry inh inconclusive
O=C1CCCC2=C1C(c1ccc(OS(=O)(=O)c3ccc(Cl)cc3)cc1)C1=C(CCCC1=O)O2	HCV inhibitor 13µM
NC(=O)COC(=O)c1ccc(-c2ccc(O)cc2)cc1	none (no result: LASV entry inh, Marburg entry inh)
CCOC(=O)N1CCN(C(=O)c2ccc(N(C)S(=O)(=O)c3ccc(C)cc3)cc2)CC1	HCV inhibitor 14µM (no result: LASV entry inh, Marburg entry inh)
Cc1cc(=O)n2[nH]c(-c3ccsc3-n3c(C)ccc3C)cc2n1	none (no result: LASV entry inh, Marburg entry inh)
CC(C)C[C@H]1CN([C@@H](Cc2ccccc2)CN2CCC[C@H]2CN2C(=O)C(=O)NC[C@@H]2Cc2ccccc2)C(=O)C(=O)N1CC1CCCCCC1	none (no result: FMDV inh, HCV inhibitor, SARS PLP yeast, LASV entry inh, Marburg entry inh)
O=C(N/N=C/c1cccs1)c1ccccn1	none
COc1ccc(CNN2CCCCC2C(=O)Nc2ccc(OC)c(OCC(C)C)c2)cc1OC (stereo not given)	none (no result: LASV entry inh, Marburg entry inh)
Cc1ccc(-c2nn(-c3ccc(F)cc3F)c3c2cnc2ccc(F)cc23)cc1	FMDV inh inconclusive (no result: HCV inhibitor, SARS PLP yeast, Marburg entry inh)
Cc1ccc(N2C(=O)c3ccccc3C2Nc2ccc(S(=O)(=O)N3CCCCC3)cc2)nc1 (stereo not given)	HCV inhibitor inconclusive (no result: LASV entry inh)
COCCCN1C(=O)C(O)=C(C(=O)c2ccco2)C1c1ccccc1 (stereo not given)	none
O=C(NC1CCCC1)c1ccc(Cl)s1	HCMV inh -77
O=C(O)c1ccc2c(c1)C(=O)N([C@H](Cc1ccc(O)c(O)c1)C(=O)O)C2=O	none (no result: FMDV inh, HCMV inh, HCV inhibitor, LASV entry inh, Marburg entry inh)
Cc1cnc(NC(=O)c2ccc(F)c(S(=O)(=O)N3CCOCC3)c2)s1	HCMV inh -105, HCV inhibitor inconclusive
COc1cccc(NC(=O)COC(=O)c2ccccc2C(=O)N2CCN(c3ccccc3)CC2)c1	FMDV inh 18µM, HCMV inh inconclusive, HCV inhibitor inconclusive, LASV entry inh inconclusive, Marburg entry inh inconclusive
Cc1cc(OC(F)F)ccc1NC(=O)Nc1ccc([N+](=O)[O-])cc1	HCMV inh -79, HCV inhibitor inconclusive, LASV entry inh inconclusive, Marburg entry inh inconclusive
COc1cccc(CNCCc2c[nH]c3ccccc23)c1	LASV entry inh inconclusive, Marburg entry inh 11µM
CC(Oc1ccc(Cl)cc1Cl)C(=O)Nc1ccc2oc(-c3ccncc3)nc2c1 (stereo not given)	FMDV inh inconclusive, HCMV inh -74, HCV inhibitor 7.1µM, LASV entry inh inconclusive, Marburg entry inh 2.1µM
CCOC(=O)c1c(S(=O)(=O)N2CCC(C(=O)N3CCN(c4cccc(C)c4C)CC3)CC2)c(C)n(C)c1C	none (no result: HCV inhibitor, SARS PLP yeast, Marburg entry inh)
Oc1ccccc1C(Nc1nccs1)c1ccc2cccnc2c1O (stereo not given)	HCMV inh -93, HCV inhibitor 4.5µM, LASV entry inh 7.3µM, Marburg entry inh 12µM
O=C(c1ccc([N+](=O)[O-])cc1)N1CCc2ccccc2C1	HCMV inh -68, SARS PLP yeast inconclusive
C=CCC(CC=C)(CNC(=O)C(=O)Nc1cc(C)ccc1OC)c1ccc(OC)c(OC)c1	LASV entry inh inconclusive (no result: HCV inhibitor, SARS PLP yeast)
O=C(CN1CCN(CC(=O)Nc2ccccc2F)CC1)Nc1ccc(Cl)c(C(F)(F)F)c1	none (no result: HCV inhibitor, SARS PLP yeast, Marburg entry inh)
COC(=O)Nc1nc2ccc(S(=O)c3ccccc3)cc2[nH]1 (stereo not given)	none (no result: HCV inhibitor, SARS PLP yeast, LASV entry inh, Marburg entry inh)
O=C(Nc1ccc(CN2CCOCC2)cc1)c1ccc(-c2cccc(Cl)c2)o1	FMDV inh 35µM, HCMV inh -86, HCV inhibitor inconclusive, Marburg entry inh inconclusive
CCSc1ncc(Cl)c(C(=O)N(Cc2ccccc2)Cc2ccco2)n1	HCMV inh -100 (no result: HCV inhibitor, SARS PLP yeast)
O=C(Nc1nnc(-c2ccco2)o1)c1ccc2ccccc2c1	HCV inhibitor inconclusive, LASV entry inh inconclusive, Marburg entry inh 14µM
CC1CCN(C(=O)Cn2cc(SCC(=O)NCc3ccccc3Cl)c3ccccc32)CC1	HCMV inh inconclusive (no result: HCV inhibitor, SARS PLP yeast, Marburg entry inh)
C/C(=N\NC(N)=S)C1C2C3CC4C5CC(C42)C1C53 (stereo not given)	HCMV inh -62.4, HCV inhibitor inconclusive, Marburg entry inh inconclusive

High-throughput results from PubChem BioAssay.
